Superoxide response (% of plate mean) data for 96 compounds are collected here from PubChem BioAssay AID2690 (NMMLSC, 2010).

Structures are written as SMILES. Hit rate of the full screen: of about 330,000 compounds, about 590 (0.18%) were called active. The sample holds actives, similar compounds and a random draw of the others, so the mix is not that of the screen.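 The calls were made as follows: active = superoxide response under a set limit, about three screen SD below normal (cut at about 65% in these data); inactive = the rest.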

The nature of this assay: reduction of superoxide in aged yeast, primary screen, HTS (AID 2690).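 Also: yeast aged for seven days with compound at 30 °C before DHE staining; 100% = average MFI of all compound-treated wells on the plate with controls excluded.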 The settings on record: S. cerevisiae aged cells, superoxide DHE fluorescence; at 10 µM; active compounds read low.
In the case of `O=C(Cn1nnc(-c2ccccc2)n1)N/N=C/c1ccc(-c2ccc(Cl)cc2)o1`, the superoxide response (% of plate mean) is 92.1% (inactive).
The figure for `O=[N+]([O-])c1ccc2c(c1)Nc1nc3ccccc3nc1N2` is 61.2% (active).
As for `Cc1c(NC(=O)CSCc2ccccc2)cccc1C(=O)O`, the figure is 116% (inactive).
The figure for `CN(C)C(=O)c1coc2nc3ccccc3nc12` is 90.3% (inactive); for `CN(C)C1=NC[C@H](Cc2ccccc2)N1CCc1ccc(F)cc1` it is 98.7% (inactive); for `Cc1cc(F)ccc1S(=O)(=O)Nc1ncnc2scc(-c3ccc(F)cc3)c12` it is 103% (inactive).
With `Cc1ccc(S(=O)(=O)NCCC(=O)NC2CCN(Cc3ccccc3)CC2)cc1`, the superoxide response (% of plate mean) was 93% (inactive).
As for `CC(=O)NC1=NN(C(C)=O)C(C)(c2ccc(C)cc2)S1` (stereo unspecified), the figure is 108% (inactive).
The figure for `CC1(C(=O)NCCc2c[nH]c3ccccc23)C=CC2(CCCCC2)N1C(=O)c1ccccc1` (stereo unspecified) is 93.9% (inactive); for `O=C(NCc1ccc(F)cc1)C1CCC(CNc2c(N3CCOCC3)c(=O)c2=O)CC1` (stereo unspecified) it is 96.9% (inactive).
As for `O=C(Nc1c(Cl)cccc1Cl)C1CCC1`, the superoxide response (% of plate mean) was 111% (inactive).
As for `COc1ccc(-c2cc(C(=O)N(C)Cc3ccc(OC)c(OC)c3OC)c3ccccc3n2)cc1OC`, the figure is 96.5% (inactive).
As for `O=C(Nc1ccc(Br)cn1)c1ccc([N+](=O)[O-])cc1Cl`, the figure is 64.7% (active); as for `CCOc1ccc(N2CC(C(=O)N/N=C/c3sccc3C)CC2=O)cc1` (stereo unspecified), 100% (inactive).
The figure for `CCn1nccc1C(=O)Nc1ccc(S(=O)(=O)NC23CC4CC(CC(C4)C2)C3)cc1` is 114% (inactive); for `COc1ccc(/C(C)=N/Nc2cc(C(F)(F)F)ccc2Cl)c(OC)c1` it is 87.7% (inactive).
Turning to `Cc1ccccc1N1CCN(C2CCCN(C(=O)c3cn4c(C)cccc4n3)C2)CC1` (stereo unspecified), the superoxide response (% of plate mean) is 98.9% (inactive).
As for `COc1ccc(C2=NN(c3nc4ccccc4s3)C(=O)C2)cc1`, the figure is 51% (active); as for `Cc1ccc(NC(=O)CSCC(=O)N2CCOCC2)cc1`, 98.5% (inactive); as for `C/C(=N\NS(=O)(=O)c1cccc([N+](=O)[O-])c1)c1cc2ccccc2o1`, 107% (inactive).
For `Cc1c(C(=O)OCC(=O)N(CCC#N)c2ccccc2)oc2c1ccc1ccccc12`, the superoxide response (% of plate mean) is 86.3% (inactive).
The figure for `NS(=O)(=O)c1ccc(CCNC(=O)CN2C(=O)c3ccccc3S2(=O)=O)cc1` is 111% (inactive); for `Cc1nn(CC(=O)Nc2ccc(F)cc2)c(=O)c2ccccc12` it is 98.5% (inactive); for `Cc1ccc(C(=O)OCC(=O)NC(=O)Cc2ccccc2)c(O)c1` it is 110% (inactive).
The figure for `C=CCNC(=O)C12CC3CC(C1)CC(C(=O)NCC=C)(C3)C2` is 96% (inactive).
Take `CCc1ccc(-c2nc(SCC(=O)NC3CCCC3)n[nH]2)cc1`: the superoxide response (% of plate mean) is 109% (inactive).
As for `COc1ccc(C(=O)Nc2ccc(C3(C#N)CCCC3)cc2)cc1OC`, the figure is 87.6% (inactive); as for `C/C(N)=C(/C#N)C(=O)COC(=O)C1=NN(c2ccccc2)C(=O)CC1`, 82.1% (inactive); as for `CCOC(=O)CNc1nc(Cl)nc(Nc2ccccc2)n1`, 114% (inactive).
As for `CC(=O)NC1=NN(C(C)=O)C(C)(CCS(=O)(=O)c2ccc(Cl)c(Cl)c2)S1` (stereo unspecified), the figure is 63.7% (active); as for `COc1cccc(NC(=S)NCCCN2CCOCC2)c1`, 96.1% (inactive); as for `O=C(NC1CCC(O)CC1)c1ccc(S(=O)(=O)NCc2ccco2)cc1` (stereo unspecified), 102% (inactive).
For the compound `COc1ccccc1C(=O)N1CCNC(=O)C1CC(=O)Nc1ccc(Cl)cc1` (stereo unspecified), the superoxide response (% of plate mean) was 103% (inactive).
The figure for `O=C(Nc1ccccc1C(=O)N1CCCCCC1)c1ccccc1Cl` is 106% (inactive); for `CN(C)c1ccc(/C=N\S(=O)(=O)c2ccccc2)cc1` it is 64.7% (active); for `CCn1cc(C(=O)NCCO)c(=O)c2cc(F)c(N3CCN(C)CC3)cc21` it is 99.8% (inactive).
Regarding `Cc1nc([N+](=O)[O-])cn1CC(=O)Nc1ccc(Cl)cc1`, the superoxide response (% of plate mean) is 104% (inactive).
The figure for `C=CCNC(=S)/N=c1/ccccn1Cc1ccccc1` is 102% (inactive); for `C/C(=N\NS(=O)(=O)c1ccccc1)c1c(O)cc(C)oc1=O` it is 102% (inactive).
For `Cc1cc(C)cc(NC(=O)COC(=O)c2cc(C)oc2C)c1`, the superoxide response (% of plate mean) is 95.1% (inactive).
Turning to `CCCCc1cc(=O)oc2c(C)c(OCC(=O)N3CCC(C(N)=O)CC3)ccc12`, the superoxide response (% of plate mean) was 81.2% (inactive).
The figure for `CCCCCCn1cc(C(=O)O)c(=O)c2cc(F)c(N3CCCCC3)cc21` is 91.2% (inactive).
As for `CC1(C)CC[C@@]2(C(=O)O)C(C1)C1=CCC3[C@@]4(C)CC[C@H](O)C(C)(C)C4CC[C@@]3(C)[C@]1(C)C[C@H]2O` (stereo partly specified), the figure is 88% (inactive); as for `O=C(COc1ccc([N+](=O)[O-])cc1Cl)Nc1ccc2[nH]c(=O)[nH]c2c1`, 111% (inactive).
On to `NC(=O)Cc1ccc2c(c1)[nH]c1ccccc12`, for which the superoxide response (% of plate mean) was 40.8% (active).
On to `Cc1cccc2c1cnn2C(=O)CCC(=O)NC1CCCCC1`, for which the superoxide response (% of plate mean) is 82.7% (inactive).
Turning to `CCCC(C)C(=O)OCC(=O)Nc1c(Br)cc(C)cc1Br` (stereo unspecified), the superoxide response (% of plate mean) was 65.3% (active).
As for `Cc1cccc(OCC(=O)OCC(=O)Nc2ccc(Cl)cn2)c1`, the figure is 99.9% (inactive); as for `COC1=CCC2([N+](=O)[O-])CN(CC(=O)O)CC1([N+](=O)[O-])C2` (stereo unspecified), 98.8% (inactive).
As for `CC[C@]12c3[nH]c4cc(CCC(=O)N(C)C)ccc4c3CCN1C(=O)[C@@H](CC(=O)NCC13CC4CC(CC(C4)C1)C3)C[C@@H]2C(=O)N1CCN(C(=O)C2CC2)CC1`, the figure is 120% (inactive); as for `CCc1ccccc1N(CC(=O)NCC1CCCO1)C(=O)CCC(=O)Nc1nccs1` (stereo unspecified), 88% (inactive).
The figure for `CCCC(NC(=O)c1ccco1)c1nc2ccccc2[nH]1` (stereo unspecified) is 103% (inactive); for `COC(=O)CNC(=O)c1ccc(OC2CCN(C(=O)C3CC3)CC2)cc1` it is 64% (active); for `OC(c1nc2ccc(F)cc2[nH]1)C(O)c1nc2ccc(F)cc2[nH]1` (stereo unspecified) it is 103% (inactive).
For `C=CCn1c(SCc2ccccc2)nc2c1c(=O)[nH]c(=O)n2C`, the superoxide response (% of plate mean) is 102% (inactive).
With `Cc1cc(NS(=O)(=O)c2ccc(NC(=O)c3cccc(OC(F)F)c3)cc2)nc(C)n1`, the superoxide response (% of plate mean) was 103% (inactive).
As for `Clc1ccc2nc(CSc3ccccc3)cn2c1`, the figure is 99.1% (inactive).
As for `Cc1ccc(OCC(=O)Nc2ccc(N3CCN(C(=O)c4ccco4)CC3)cc2)c(C)c1`, the figure is 100% (inactive).
As for `COC(=O)CNc1nc(Cl)nc(N2CCC(C)CC2)n1`, the figure is 51% (active).
As for `CCC(=O)N(C)C(c1ccccc1Cl)c1nnnn1-c1c(C)cccc1C` (stereo unspecified), the superoxide response (% of plate mean) was 107% (inactive).
The figure for `O=[N+]([O-])c1ccc2nc(-c3ccccn3)[nH]c2c1` is 98.5% (inactive); for `Cc1cccc(CN2CCC(CNC(=O)Nc3ccc(F)c(Cl)c3)CC2)c1` it is 92.6% (inactive).
As for `Cc1ccc(-c2nn(C(C)(C)C)c3ncnc(N)c23)cc1`, the figure is 55.4% (active); as for `CCc1cc(-c2n[nH]c(=S)n2CC(C)C)cs1`, 87.8% (inactive); as for `O=C(Nc1ccc(Cl)c(Cl)c1)c1ccccc1NC(=O)C1CC=CCC1C(=O)O` (stereo unspecified), 128% (inactive).
`CC(C)(C)C(=O)NC1CC2CCCC(C1)N2C(=O)Nc1ccccc1F` (stereo unspecified): the superoxide response (% of plate mean) was 103% (inactive).
The figure for `O=C(Nc1ccncc1)c1ccc([N+](=O)[O-])cc1Cl` is 103% (inactive).
For `Cc1cc(NC(=O)CN2C(=O)NC(CCc3ccccc3)C2=O)no1` (stereo unspecified), the superoxide response (% of plate mean) is 82.4% (inactive).
Take `Cc1c(NC(=O)c2coc(=O)c(Br)c2)c(=O)n(-c2ccccc2)n1C`: the superoxide response (% of plate mean) is 96.5% (inactive).
The figure for `COc1ccc(CN(C)C(=O)Cc2c[nH]c3ccccc23)c(OC)c1OC` is 99.6% (inactive); for `Cc1ccc(C23CC4CC(CC(C(=O)NCC(=O)O)(C4)C2)C3)cc1` it is 62.1% (active).
Take `O=C(NC1CCCC1)C1CC(=O)N(c2ccc(F)cc2)C1` (stereo unspecified): the superoxide response (% of plate mean) was 96.9% (inactive).
Take `CCOc1ccccc1NC(=O)C1CCCN(C(=O)Nc2ccccc2)C1` (stereo unspecified): the superoxide response (% of plate mean) is 92.4% (inactive).
The figure for `COc1cc(-c2nnn(CC(=O)NCc3ccccc3)n2)cc(OC)c1OC` is 65.3% (active).
As for `CC(C)=NN1C(=O)c2ccccc2NC1(C)C`, the figure is 102% (inactive); as for `NC(=O)CSc1c[nH]c2ccccc12`, 97.2% (inactive); as for `CN=C(Nc1cccc(S(=O)(=O)N2CCOCC2)c1)c1ccccc1`, 96.6% (inactive).
On to `Cc1nn(CC(=O)Nc2ccc3c(c2)nc(CN2CCCCC2)n3C)c(=O)c2ccccc12`, for which the superoxide response (% of plate mean) was 94.1% (inactive).
The figure for `COc1ccc(CCNC(=O)c2ccccc2-c2ccccc2C(=O)O)cc1OC` is 57.2% (active); for `CC(=O)c1ccc(N2CCN(S(=O)(=O)c3ccc4c(c3)CC(=O)N4C)CC2)cc1` it is 97.6% (inactive).
The figure for `Cc1cc2oc(=O)cc(-c3ccccc3)c2c(C)c1-c1ccc(OC(F)(F)F)cc1` is 94.1% (inactive); for `CCOc1ccc2nc(Cl)c(C3CC(c4ccccc4)=NN3C(=O)c3cccs3)cc2c1` (stereo unspecified) it is 75.7% (inactive).
On to `Cc1ccc(-c2nc(CS(=O)CC(=O)N3CCN(c4ncccn4)CC3)c(C)o2)cc1` (stereo unspecified), for which the superoxide response (% of plate mean) is 63.9% (active).
Regarding `CC(C(=O)N=Nc1c(O)n(C)c2ccc(Br)cc12)n1cnc2ccccc2c1=O` (stereo unspecified), the superoxide response (% of plate mean) is 89.3% (inactive).
As for `C/C(CC(=O)NC(C)(C)C)=N\NC(=O)c1ccco1`, the figure is 92.3% (inactive); as for `COCCC(=O)N1CCC(Oc2ccc(C(=O)NCc3ccon3)cc2)CC1`, 92% (inactive).
As for `Cc1cccc2[nH]c(CN(C)C(=O)C3CCC(=O)N(CCc4ccccc4)C3)nc12` (stereo unspecified), the figure is 102% (inactive).
As for `Cc1cc(C(F)F)n2nc(C(=O)Nc3ccc(S(=O)(=O)NC45CC6CC(CC(C6)C4)C5)cc3)nc2n1`, the figure is 62.8% (active); as for `CCOC(=O)c1c(C)nn(-c2ncccc2NC(=O)CCC(=O)O)c1C`, 122% (inactive).
For `COc1cccc(NC(=O)Cn2c3ccc(F)cc3c3nc4n(c(=O)c32)CCS4)c1`, the superoxide response (% of plate mean) was 82.6% (inactive).
`COc1ccc(-c2c(-c3cc(OC)cc(OC)c3)n(C)c3ccc(-c4ccn[nH]4)cc23)cc1`: the superoxide response (% of plate mean) is 87% (inactive).
As for `Nc1nnn(CC(=O)N/N=C/c2ccccc2)n1`, the figure is 65% (active); as for `O=C(CSc1nc2[nH]c(=O)[nH]c(=O)c2s1)Nc1cccc(F)c1`, 94.1% (inactive).
Consider `Cc1ccsc1C(=O)OCC(=O)NCCc1ccccc1`, for which the superoxide response (% of plate mean) is 92.1% (inactive).
The figure for `Cc1ccc2c(cnn2C(=O)CCC(=O)NC2CCCC2)c1` is 96.7% (inactive); for `Cc1ccc(NC(=O)Cn2nc(C)c3ccccc3c2=O)c(C)c1` it is 54.4% (active).
